The list is not random: actives were taken first. Their share in the collection is about 7.3%.
p53 reactivation: mutant p53 re-activation in reporter cells. H1299 p53-A138V BP100-luciferase reporter, luminescence, 24 h. Potency, µM (top dose mostly 92.2 µM), usual class: activators. actives 0.063% (n = 320,000). AID 504706; note: nearly all actives have a fitted effect of over 45% in size
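H1299 (p53-null), stable ts p53-A138V + BP100-Luc; 1000 cells/well, Opti-MEM/10% FBS; cpd 4 pt, 1:5; 24 h, 37 deg C, 5% CO2; detection reagent 10 min RT; luminescence.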
SMN2 splice enh: enhancers of SMN2 splice variant expression. HEK293 SMN2-luciferase splicing reporter, luminescence, 30-36 h. Potency, µM (top dose mostly 46.1 µM), usual class: activators. actives 2.8% (n = 210,000); note: nearly all actives have a fitted effect of over 55% in size
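HEK293 cells carry an SMN2 […]–luciferase reporter in which exon 7 inclusion puts luciferase in frame. Cells were plated 10-12 h before compound addition, then incubated 30-36 h at 37C. ONE-Glo luminescence was read; sodium butyrate at 4.5 mM final served as control.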
Rab9 prom act: activators of Rab9 promoter. Huh7 Rab9 promoter-luciferase reporter, luminescence, 24 h. actives 2.8% (n = 320,000). Potency, µM (series often up to 9.22 µM), usual class: activators; note: nearly all actives have a fitted effect of over 60% in size
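Using Huh7 cells stably transfected with Rab9 promoter–luciferase, compounds were incubated 24 h at 37 °C, 5% CO2; luciferase luminescence was read 10 min after reagent addition.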
FLuc counter: firefly luciferase modulation, counter-screen for miR-21 project. P08659. purified FLuc, Km substrates, luminescence inhibition. Potency, µM (highest dose often 57.5 µM), most hits filed as inhibitors. actives 6.9% (n = 360,000). AID 588342; note: nearly all actives have a fitted effect of over 55% in size
Target sequence (P08659 whole entry, looked up): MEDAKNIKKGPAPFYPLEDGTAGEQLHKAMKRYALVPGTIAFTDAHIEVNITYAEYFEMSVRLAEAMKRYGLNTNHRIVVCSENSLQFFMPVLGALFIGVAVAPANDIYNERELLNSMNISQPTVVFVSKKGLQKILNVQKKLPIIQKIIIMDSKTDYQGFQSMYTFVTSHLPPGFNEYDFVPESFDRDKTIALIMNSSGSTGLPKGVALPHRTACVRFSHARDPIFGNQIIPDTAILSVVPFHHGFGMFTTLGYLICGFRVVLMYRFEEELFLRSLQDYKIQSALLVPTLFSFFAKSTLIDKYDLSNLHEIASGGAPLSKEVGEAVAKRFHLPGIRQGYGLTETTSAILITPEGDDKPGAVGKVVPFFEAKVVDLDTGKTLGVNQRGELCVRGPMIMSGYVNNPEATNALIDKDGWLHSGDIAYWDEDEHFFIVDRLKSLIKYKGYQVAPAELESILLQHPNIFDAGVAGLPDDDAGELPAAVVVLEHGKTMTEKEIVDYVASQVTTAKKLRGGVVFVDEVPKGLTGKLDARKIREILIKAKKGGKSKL
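Biochemical qHTS of compounds, final roughly 60 µM downward over six points, against 10 nM purified firefly luciferase using Km concentrations of substrates (10 uM D-luciferin, 10 uM ATP) in Tris acetate pH 7.5 buffer; luminescence output.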
ELG1 genotox: inducers of genotoxicity in HEK293T ELG1-luciferase cells. HEK293T ELG1-luciferase reporter, luminescence, 16 h. Potency, µM (titrated, usually from 46 µM), hits mostly activators. actives 1.3% (n = 330,000); note: nearly all actives have a fitted effect of over 60% in size
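Luminescence read-out: rising ELG1-luciferase signal, reflecting elevated ELG1 protein under genetic stress, flags genotoxic compounds. Cells were treated for 16 hr at 37 °C before ONE-Glo detection.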
NPC1 promoter act: activates the NPC1 promoter. Huh7 NPC1 promoter luciferase reporter, 24 h. actives 2.4% (n = 320,000). Potency, µM (series often up to 9.22 µM), actives largely listed as activators; note: nearly all actives have a fitted effect of over 60% in size
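Stably transfected Huh7 (NPC1 promoter→luciferase), 1500 cells/well in Opti-MEM + 10% FBS, 2 h settle, then compound 24 h at 37 °C. Luminescence after 10 min with Amplite reagent.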
Numbers stand for hits; [ ] = remark or other dose. Calls come from the whole dose curve; as a rule, active = well fitted curve in the direction sought with a large enough effect; inconclusive = small, poorly fitted or top-dose-only effect, or another doubt; inactive = no such curve, though single readings can be large; an effect the other way counts as inactive or inconclusive.

How did CN(Cc1cccs1)C(=O)CCc1c[nH]c2ccccc12 do in these assays?
p53 reactivation: inactive; SMN2 splice enh: inactive; Rab9 prom act: inactive; FLuc counter: inactive; ELG1 genotox: inactive; NPC1 promoter act: inactive

How did O=C(Nc1ccc(OCc2cc(=O)n3c4c(sc3n2)CCCC4)cc1)c1ccccc1 do in these assays?
SMN2 splice enh: inactive; FLuc counter: inactive

What do the screens show for `COc1ccc(CCNC(=O)C2CCN(S(C)(=O)=O)CC2)cc1`?
p53 reactivation: inactive; SMN2 splice enh: inactive; Rab9 prom act: inactive; FLuc counter: inactive; ELG1 genotox: inactive; NPC1 promoter act: inactive

How did Cc1ccc(N2C(=O)CCSC23C(=O)N(Cc2ccccc2)c2ccccc23)cc1F (stereo unspecified) do in these assays?
FLuc counter: inactive

Results for CCOc1ccc2oc(C(=O)NC(C)(C)CC)c(C)c2c1 ?
p53 reactivation: inactive; SMN2 splice enh: inconclusive; Rab9 prom act: 2.51µM; FLuc counter: 16.9µM; ELG1 genotox: inconclusive; NPC1 promoter act: inconclusive

How did CCCCSc1ncc(C(=O)OCC)c(N)n1 do in these assays?
p53 reactivation: inconclusive; SMN2 splice enh: 5µM; Rab9 prom act: 3.2µM; FLuc counter: 3.8µM; ELG1 genotox: inconclusive; NPC1 promoter act: inconclusive

Results for Cc1ccc(-n2ncc3c(N(CCO)Cc4ccccc4)ncnc32)cc1 ?
FLuc counter: 11µM

What do the screens show for `COC(=O)Cc1ccc(NC(=S)N2CCN(C)CC2)cc1`?
p53 reactivation: inactive; SMN2 splice enh: inconclusive; Rab9 prom act: inactive; FLuc counter: 5.4µM; ELG1 genotox: inactive; NPC1 promoter act: inactive

How did CCOC(=O)c1cc(-c2ccccc2)n(CC(=O)NC2CCC(C)CC2)c1C (stereo unspecified) do in these assays?
FLuc counter: inactive

Results for ClCc1nnc(-c2cc3c(s2)CCCC3)o1 ?
p53 reactivation: inactive; SMN2 splice enh: inactive; Rab9 prom act: inactive; FLuc counter: inconclusive; ELG1 genotox: inactive; NPC1 promoter act: inactive

How did CC(C)[C@H](NC(=O)Nc1ccc(Oc2ccccc2)cc1)C(=O)O do in these assays?
p53 reactivation: inactive; SMN2 splice enh: inactive; Rab9 prom act: inactive; FLuc counter: 24µM; ELG1 genotox: inactive; NPC1 promoter act: inactive

What do the screens show for `CN(C)c1ccc(C(=O)NCC2CCCO2)cc1` (stereo unspecified)?
p53 reactivation: inconclusive; SMN2 splice enh: 25µM; Rab9 prom act: inactive; FLuc counter: inconclusive; ELG1 genotox: inconclusive; NPC1 promoter act: inconclusive

How did Cc1ccc(Cl)c(N/C=C/C(=O)c2ccccc2)c1 do in these assays?
p53 reactivation: 39.8µM; Rab9 prom act: inconclusive; FLuc counter: 1.07µM; ELG1 genotox: 9.2µM; NPC1 promoter act: inconclusive

How did COc1ccccc1Nc1nc(C)c(C(=O)Nc2ccccc2)s1 do in these assays?
p53 reactivation: inactive; SMN2 splice enh: inactive; Rab9 prom act: inactive; FLuc counter: 15µM; ELG1 genotox: inactive; NPC1 promoter act: inactive

How did CC(C)CN1C(=O)c2ccc(NC(=O)c3cccs3)cc2C1=O do in these assays?
p53 reactivation: inactive; SMN2 splice enh: inactive; Rab9 prom act: inconclusive; FLuc counter: 9.53µM; ELG1 genotox: inactive; NPC1 promoter act: inactive

Results for O=C(c1cccs1)N(Cc1cccnc1)c1nc2ccc(F)cc2s1 ?
FLuc counter: inactive

Results for O=C(CSc1nnc(-c2ccccc2Cl)o1)N1CCCC1 ?
p53 reactivation: inconclusive; Rab9 prom act: inconclusive; FLuc counter: 15µM; ELG1 genotox: inconclusive; NPC1 promoter act: inconclusive

What do the screens show for `COc1ccc(NC(=O)CN(C)C(=O)c2cc(-c3ccco3)nc3ccccc23)cc1`?
p53 reactivation: inactive; Rab9 prom act: inactive; FLuc counter: 17µM; ELG1 genotox: inactive; NPC1 promoter act: inactive

How did COc1cccc(NC(=O)CSc2ncc(S(=O)(=O)c3ccc(C)c(C)c3)c(=O)[nH]2)c1 do in these assays?
SMN2 splice enh: inactive; FLuc counter: inconclusive

How did COc1ccc(NC(=O)/C=C/c2cccc(C(F)(F)F)c2)cn1 do in these assays?
p53 reactivation: inactive; Rab9 prom act: inactive; FLuc counter: inconclusive; ELG1 genotox: inactive; NPC1 promoter act: inactive

Results for COc1cc(/C=N/NC(=O)c2cc(-c3ccccc3)nc3ccccc23)ccc1O ?
p53 reactivation: inactive; Rab9 prom act: inactive; FLuc counter: 10.7µM; ELG1 genotox: inactive; NPC1 promoter act: inactive

How did Cc1cccc(N2CCN(c3cc(C)nc4nnnn34)CC2C)c1 (stereo unspecified) do in these assays?
p53 reactivation: inactive; SMN2 splice enh: inactive; Rab9 prom act: inactive; FLuc counter: inactive; ELG1 genotox: inactive; NPC1 promoter act: inactive

Results for CS(=O)(=O)N1CCc2cc(C(=O)NCCc3ccccc3)ccc21 ?
SMN2 splice enh: 13µM; FLuc counter: inconclusive

How did Cn1ccc2cc(-c3ccc4ncnc(NCc5cccc(F)c5)c4c3)ccc21 do in these assays?
Rab9 prom act: inactive; FLuc counter: inconclusive; NPC1 promoter act: inactive

Results for Cc1ccccc1-c1nc2cc(N)ccc2o1 ?
p53 reactivation: inactive; SMN2 splice enh: 6.3µM; Rab9 prom act: 0.35µM; FLuc counter: 2.4µM; ELG1 genotox: inconclusive; NPC1 promoter act: 0.89µM

Results for Cc1cc(C)c(O)c(-c2cc(C(=O)Nc3cccnc3)[nH]n2)c1 ?
p53 reactivation: inactive; Rab9 prom act: inactive; FLuc counter: 19µM; ELG1 genotox: inactive; NPC1 promoter act: inactive

How did CCC(=O)Nc1ccc(-c2nnc(SCc3ccc(C(=O)Nc4nccs4)cc3)n2CC)cc1 do in these assays?
p53 reactivation: inactive; SMN2 splice enh: inactive; FLuc counter: 11µM; ELG1 genotox: inactive; NPC1 promoter act: inactive

How did Cc1cccc(-c2noc(-c3c(C)noc3C)n2)c1 do in these assays?
p53 reactivation: inactive; Rab9 prom act: 3.16µM; FLuc counter: inconclusive; ELG1 genotox: inactive; NPC1 promoter act: 1.58µM

How did O=C(CSc1ccccc1C(=O)O)Nc1ccc2c(c1)OCO2 do in these assays?
p53 reactivation: inactive; Rab9 prom act: inactive; FLuc counter: inconclusive; ELG1 genotox: inactive; NPC1 promoter act: inactive

How did CC(C)(C)C1CCc2c(C(=O)N/N=C/c3cccs3)csc2C1 (stereo unspecified) do in these assays?
p53 reactivation: inactive; SMN2 splice enh: 14µM; Rab9 prom act: inconclusive; FLuc counter: 5.4µM; ELG1 genotox: inactive; NPC1 promoter act: inconclusive

How did COc1ccc(NC(=O)Cn2c(SCc3cccc(Cl)c3)nc3ccncc32)c(OC)c1OC do in these assays?
SMN2 splice enh: inactive; FLuc counter: inconclusive

How did Oc1ccc(N=Nc2ccc3c(c2)OCCO3)c(O)c1 do in these assays?
p53 reactivation: inconclusive; Rab9 prom act: 1.1µM; FLuc counter: 1.2µM; ELG1 genotox: inconclusive; NPC1 promoter act: 1.3µM

What do the screens show for `Cc1ccccc1-c1nnc(-c2ccccc2)o1`?
p53 reactivation: inconclusive; SMN2 splice enh: 12.6µM; Rab9 prom act: 3.16µM; FLuc counter: 6.75µM; ELG1 genotox: 9.2µM; NPC1 promoter act: inconclusive

What do the screens show for `COc1ccc(S(=O)(=O)Nc2cccc(-c3ccc(N4CCC(C)CC4)nn3)c2)cc1OC`?
FLuc counter: 0.43µM
